Compound activity deposited in PubChem BioAssay by several laboratories.
The list is not random: actives were taken first. Their share in the collection is about 2.4%.
PfM18AAP inh: PfM18AAP inhibitors, malaria aminopeptidase, primary screen, biochemical, QFRET, recombinant enzyme | M18 aspartyl aminopeptidase (Plasmodium falciparum 3D7) | H-Glu-NHMec fluorogenic cleavage | inhibition, % at 7.35 µM | 290,000 compounds, 1.2% hits;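 active = inhibition above the campaign mean inhibition over all tested compounds plus 3 SD, cut at about 28% in these data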;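 also: 0% = plate median of test compound wells and 100% = 2 mM ZnCl2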
CR mimetic SO: reduction of superoxide in aged yeast, primary screen, HTS. superoxide response (% of plate mean), % at 10 µM. S. cerevisiae aged cells, superoxide DHE fluorescence; active compounds read low. 330,000 compounds, 0.18% hits. AID 2690, 2010;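 active = superoxide response under a set limit, about three screen SD below normal, cut at about 65% in these data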;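 also: yeast aged for seven days with compound at 30 °C before DHE staining; 100% = average MFI of all compound-treated wells on the plate with controls excluded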
PfG6PD inh: PfG6PD enzyme inhibitors, primary screen, biochemical, fluorescence intensity, uHTS. 350,000 compounds, 0.78% hits. inhibition, % at 20 µM. glucose-6-phosphate dehydrogenase-6-phosphogluconolactonase (Plasmodium falciparum 3D7). PfGluPho enzyme, NADPH resazurin-diaphorase fluorescence;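 active = inhibition reaching at least a set limit at 20 µM in the primary screen, cut at about 59% in these data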;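 also: 0% = DMSO wells with substrate and 100% = DMSO wells lacking glucose-6-phosphate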
A3A deaminase: APOBEC3A ssDNA deaminase inhibitors, primary screen, selectivity assay for APOBEC3G inhibitor project, biochemical, FAM/TAMRA oligo cleavage fluorescence. 330,000 compounds, 0.41% hits. DNA dC->dU-editing enzyme APOBEC-3A (Homo sapiens), P31941. AID 493011, 2011. recombinant A3A, FAM/TAMRA ssDNA deamination fluorescence. inhibition, % at 20 µM;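 active = at least 40% inhibition at 20 µM here, with at most 30% in a related deaminase screen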;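 also: plate controls were A3A with DMSO for no effect and wells lacking A3A enzyme for full effect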
APOBEC3G inh: APOBEC3G DNA deaminase inhibitors, primary screen, biochemical, fluorescence, single-stranded DNA substrate, uHTS. DNA dC->dU-editing enzyme APOBEC-3G (Homo sapiens), Q9HC16. recombinant A3G, ssDNA deamination FAM/TAMRA fluorescence. inhibition, % at 20 µM. 330,000 compounds, 0.28% hits. AID 493012, 2011;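 active = inhibition of at least 40% at 20 µM, with no more than 30% in the related APOBEC3A deaminase screen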;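 also: plate controls were DMSO wells with A3G for no effect and wells lacking A3G enzyme for full effect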
Target sequence (Q9HC16 whole entry, looked up): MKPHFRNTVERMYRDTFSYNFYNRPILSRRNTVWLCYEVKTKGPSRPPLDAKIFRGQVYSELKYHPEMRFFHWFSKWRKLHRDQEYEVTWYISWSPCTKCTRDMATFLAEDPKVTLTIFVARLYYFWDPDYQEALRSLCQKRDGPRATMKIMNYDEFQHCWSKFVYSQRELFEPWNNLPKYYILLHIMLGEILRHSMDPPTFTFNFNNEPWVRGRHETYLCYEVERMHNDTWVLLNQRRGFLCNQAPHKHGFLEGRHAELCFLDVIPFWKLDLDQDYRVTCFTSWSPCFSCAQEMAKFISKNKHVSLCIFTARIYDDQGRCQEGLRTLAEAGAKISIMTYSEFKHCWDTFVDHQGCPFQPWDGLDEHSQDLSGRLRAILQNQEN
APOBEC3A confirm: APOBEC3A deaminase inhibitors, retest, confirmation, selectivity assay for APOBEC3G inhibitor project, biochemical, single concentration, fluorescence readout. inhibition, % at 20 µM. recombinant A3A, ssDNA deaminase UDG fluorescence assay. 1,400 compounds, 63% hits. shares compounds with A3A deaminase;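 active = inhibition reaching a set limit, 80% of the first screen's cutoff, at 20 µM in any replicate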;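 also: plate controls were DMSO wells with A3A for no effect and wells lacking A3A enzyme for full effect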
UDG A3A counter: E. coli UDG inhibitors, confirmation, counter-screen for APOBEC3A inhibitor project, biochemical, single concentration, fluorescence, FAM/TAMRA oligo; shares compounds with A3A deaminase; UDG counterscreen, FAM/TAMRA uracil oligo fluorescence; inhibition, % at 20 µM; 1,000 tested, under 10 active; AID 504714, 2011; call rule not given here
An asterisk follows results filed as active; . = not tested or not shown.

SMILES | PfM18AAP inh | CR mimetic SO | PfG6PD inh | A3A deaminase | APOBEC3G inh | APOBEC3A confirm | others
CC(=O)c1ccc(S(=O)(=O)Nc2cccc(-n3cnnn3)c2)cc1 | -6 | 95 | 1 | 43* | 22 | 31
Cc1n(CC(O)COCc2ccccc2)c2ccccc2[n+]1C (stereo unspecified) | -5 | 106 | 0 | 59* | 16 | 71* | UDG A3A counter=-2
CCCCN1C(=O)N(C)C2NC(=O)NC21 (stereo unspecified) | -3 | 113 | 7 | 3 | 1 | .
Cc1ccccc1N1CC(C(=O)Nc2nnc(SCC(=O)Nc3nccs3)s2)CC1=O (stereo unspecified) | 1 | 93 | -13 | 48* | -10 | 9 | UDG A3A counter=6
COc1ccc(OCc2cc(C(=O)O)c(C)o2)cc1 | 6 | 104 | . | 53* | 8 | 34*
Cc1ccc(C2=NS(=O)(=O)N(C)C(C(=O)Nc3cc(C)n(CC(=O)N4CCC(C)CC4)n3)=C2)cc1 | 2 | 136 | 17 | -3 | -3 | .
CCOc1ncccc1C(=O)OCC(=O)N(CC)c1ccccc1 | -12 | 101 | -1 | 74* | -6 | -1 | UDG A3A counter=2
O=C1c2cccc3cc([N+](=O)[O-])cc(c23)C(=O)N1CCN1CCCC1 | 2 | . | -2 | 41* | 29 | 26
O=C(CCc1ccncc1)N1CCCC(Nc2ccc(F)c(F)c2)C1 (stereo unspecified) | 5 | 112 | 10 | -4 | -5 | .
CCCNC(=S)NNC(=O)c1cccs1 | 27 | 97 | 5 | -6 | -8 | .
CN(CC(=O)Nc1ccccc1Cl)C(=O)CN1C(=O)C2CC=CCC2C1=O (stereo unspecified) | . | 109 | 0 | -2 | -6 | .
O=P(c1ccccc1)(c1ccccc1)c1cc(S(=O)(=O)O)ccc1O | 5 | 96 | -27 | 83* | 17 | 63* | UDG A3A counter=-2
COc1ccc(-c2cc(C(=O)NN)n(-c3ccccc3)n2)cc1 | 5 | 93 | 0 | 5 | 0 | .
CCN(CC)C(=O)c1ccc2nc(-c3ccccc3)c(-c3ccccc3)nc2c1 | 0 | 110 | -24 | 2 | 0 | .
CCn1c(SCC(=O)NC2CCCCC2)nc2ccccc2c1=O | -1 | 103 | -6 | 63* | 15 | 51* | UDG A3A counter=-3
COc1cc(C(=O)N2CCN(S(=O)(=O)c3ccc(Cl)cc3)CC2)ccc1OCC(=O)N1CCOCC1 | . | . | -7 | . | . | .
O=C(c1ccc(S(=O)(=O)N2CCCCC2)cc1)N1CCCC(C(F)(F)F)C1 (stereo unspecified) | . | 99 | -5 | -3 | -6 | .
O=C(COc1ccc(F)cc1)Nc1nnc(S(=O)(=O)N2CCCC2)s1 | 3 | 105 | -13 | 1 | 0 | .
CC(C)Cn1c(-c2nn(C)cc2Cl)n[nH]c1=S | 12 | 90 | 31 | -9 | 26 | .
Cc1cc(C)cc(N(C(=O)c2sc(C)nc2C)C(C(=O)NC(C)(C)C)c2ccncc2)c1 (stereo unspecified) | 5 | 101 | 14 | 2 | 3 | .
Cc1cn(C2CCCCC2)c(=O)[nH]c1=O | . | . | -10 | . | . | .
CC(C)CC[n+]1ccccc1/C=C/c1ccc(N(C)C)cc1 | 14 | 87 | -2 | 56* | -13 | 54* | UDG A3A counter=-4
